Laboratory results taken from PubChem BioAssay (Tox21).
Inconclusive results are not listed. The source made the active and inactive calls. The call rests on the fitted dose curve; in most records, active means well fitted cell-killing curve with a large enough effect in the repeat runs; inconclusive means weak or mixed curves, or effect the other way; inactive means flat fitted curve, though single readings scatter.

assay: qHTS assay to identify small molecule agonists of the androgen receptor (AR) signaling pathway in the presence of an antagonist - cell viability counter screen (AID 1259379); settings: MDA-kb2 viability, CellTiter-Fluor, 16 h; series mostly up to 92.4 µM; activity change, negative = cytotoxicity: at the top concentration; further: nearly all actives have a fitted effect of over 25% in size
From the text: National Center for Advancing Translational Sciences [NCATS]
NIH Chemical Genomics Center [NCGC]
U.S. Environmental Protection Agency [EPA]
National Institutes of Environmental Health Sciences [NIEHS]
National Toxicology Program [NTP]
U.S. Food and Drug Administration [FDA]
Androgen receptor (AR) is an important member of nuclear receptor family. Its signaling plays a critical role in AR-dependent prostate cancer and other androgen related diseases. Considerable attention has been given in the past decades to develop methods to study and screen for the environmental chemicals that have the potential to interfere with metabolic homeostasis, reproduction, developmental and behavioral functions. Therefore AR binding assay for screening against androgen agonists and antagonists can be used to identify potential endocrine disruptors.
MDA-kb2 cells (from ATCC, deposited by Wilson et al.) are human breast carcinoma cells that were stably transfected with a luciferase reporter gene under control of the MMTV promoter that contains response elements for both androgen receptor (AR) and glucocorticoid receptor (GR). This particular screening for measuring luciferase reporter gene activity using MDA-kb2 cells against Tox21 10K library compounds is a confirmation study on agonist mode screening in the presence of AR-antagonist compound (Nilutamide) at 3.0uM final concentration. The cytotoxicity of the compounds was tested in parallel by measuring the cell viability using CellTiter-Fluor assay system (Promega, Madison, WI) in the same wells.
Tox21 Assay Protocol Summary:
MDA-kb2 cells (cells cultured without CO2) were dispensed at 3,000 cells/well in 4uL of culture medium into white wall/solid-bottom 1536-well plates (Corning Life Sciences, Corning, NY) using a Multidrop Combi (Thermo Fisher Scientific Inc., Waltham, MA) dispenser. The assay plates were incubated at 37C and 0% CO2 for 5hr. One uL of 3.0uM (final concentration) Nilutamide or assay buffer was added using two separate tips of Flying Reagent Dispenser (FRD, Aurora Discovery, San Diego, CA). Then 23nL of compounds dissolved in DMSO at 15 concentrations and positive controls were transferred to the assay plates using a Pintool station (Wako, San Diego, CA). The assay plates were incubated at 37C and 0% CO2 for 16 hr. After 15hr incubation at 37C, 1uL/well CellTiter-Fluor reagent (Promega Corporation) was added to each well of the assay plates using FRD. After 1hr incubation at 37C and 0% CO2, the fluorescence signal was measured using a ViewLux plate reader (PerkinElmer, Shelton, CT).
On the % scale 0 is the no-effect control and ±100 the full control effect.

SMILES	activity change, negative = cytotoxicity
C=C(C)C(=O)OCCOCCOCCOCCOC(=O)C(=C)C	-1.35% (inactive)
CCCCCC(C)N (stereo not given)	5.04% [at 42.5 µM] (inactive)
C[C@H]1C[C@H]2[C@@H]3CCC4=CC(=O)C=C[C@]4(C)[C@H]3C(=O)C[C@]2(C)[C@@]1(O)C(=O)CO	1.73% [at 42.5 µM] (inactive)
CC1CCC(CO)CC1 (stereo not given)	6.1% (inactive)
O=C(O)CNC(=O)c1ccc(CO)o1	0.215% (inactive)
CO[C@@]1(NC(=O)C(C(=O)O)c2ccc(O)cc2)C(=O)N2C(C(=O)O)=C(CSc3nnnn3C)CO[C@@H]21 (stereo not given in full)	-1.07% [at 42.5 µM] (inactive)
CC(C)(C)C(=O)c1ccccc1	0.638% (inactive)
Cc1nc2ccc(CN(C)c3ccc(C(=O)N[C@@H](CCC(=O)O)C(=O)O)s3)cc2c(=O)[nH]1	1.49% [at 42.5 µM] (inactive)
O=C(O)CNC(=O)c1ccccc1	7.07% [at 42.5 µM] (inactive)
CO/N=C(\C(=O)N[C@@H]1C(=O)N2C(C(=O)O)=C(CSc3nc(=O)c(O)nn3C)CS[C@H]12)c1csc(N)n1	1.89% [at 42.5 µM] (inactive)
CCCCc1ccc2c(n1)[C@@H](c1ccc(OC)cc1C[C@H](C)C(=O)O)[C@H](C(=O)O)[C@H]2c1ccc2c(c1)OCO2	-2.24% (inactive)
CC1=NS(=O)(=O)c2cc(Cl)ccc2N1	0.666% [at 42.5 µM] (inactive)
CCCOC(=O)CC	2.29% (inactive)
CN(C)[C@@H]1C(=O)C(C(=O)NCN2CCCC2)=C(O)[C@@]2(O)C(=O)C3=C(O)c4c(O)cccc4[C@@](C)(O)C3C[C@@H]12 (stereo not given in full)	2.77% [at 42.5 µM] (inactive)
Cc1ccnc(NS(=O)(=O)c2ccc(N)cc2)n1	0.0559% [at 42.5 µM] (inactive)
COc1ccc2cc1Oc1cc3c(cc1OC)CC[N+](C)(C)[C@H]3Cc1ccc(cc1)Oc1c(OC)c(OC)cc3c1[C@@H](C2)[N+](C)(C)CC3	0.706% [at 42.5 µM] (inactive)
O=CN(CCO)CCO	2.68% (inactive)
CCOc1ccccc1OCC	-2.2% (inactive)
CC(C)C(=O)OC(=O)C(C)C	3.22% (inactive)
CNCC(O)c1ccc(O)c(O)c1 (stereo not given)	1.57% [at 42.5 µM] (inactive)

SMILES	activity change, negative = cytotoxicity
C[N+](C)(CCOc1ccccc1)Cc1cccs1	0.587% [at 42.5 µM] (inactive)
CCCCCCCCCC[N+](C)(C)[O-]	6.64% (inactive)
CC(C)(N)C#N	-0.694% (inactive)
Cc1ncc(COP(=O)(O)O)c(C=O)c1O	0.24% [at 42.5 µM] (inactive)
CC(=O)OCC(=O)[C@@]1(O)[C@H](C)C[C@H]2[C@@H]3CCC4=CC(=O)C=C[C@]4(C)[C@@]3(F)[C@@H](O)C[C@@]21C	-0.122% [at 42.5 µM] (inactive)
CCO[Si](OCC)(OCC)c1ccccc1	-1.72% (inactive)
CCCCCCCCCCCCCCC(=O)O	2.21% (inactive)
CC(=O)c1cnccn1	-0.0232% (inactive)
CC(C)(C)C(=O)Oc1ccc(S(=O)(=O)Nc2ccccc2C(=O)NCC(=O)O)cc1	3.67% [at 42.5 µM] (inactive)
O=C1NC(=O)C2CC=CCC12 (stereo not given)	-0.327% (inactive)
C=C(C)C(=O)OCC(O)CO (stereo not given)	2.42% [at 42.5 µM] (inactive)
C[N+](C)(C)CCCCCCCCCC[N+](C)(C)C	3.03% [at 42.5 µM] (inactive)
CN1C(C)(C)CC(O)CC1(C)C	1.08% (inactive)
CCOC(=O)COC(=O)c1ccccc1C(=O)OCC	1.93% (inactive)
C=CC(C)(CCC=C(C)C)OC(=O)CC (stereo not given)	0.222% (inactive)
C=C[Si](OC(C)=O)(OC(C)=O)OC(C)=O	0.631% (inactive)
CCNS(=O)(=O)c1ccc(C)cc1	-2.66% (inactive)
COc1ccccc1OCC1CNC(=O)O1 (stereo not given)	-2.92% [at 42.5 µM] (inactive)
CCC(C)(CCCC(C)C)OC(C)=O (stereo not given)	-0.543% (inactive)
CCCn1cc[n+](C)c1C	2.34% (inactive)
